D2 PAM-1 – human D2 receptor positive allosteric modulation; DiscoveRx D2 beta-arrestin cells, luminescence, 90 min; 100% = 57 uM dopamine signal; 360,000 compounds, 0.23% hits; AID 624464; P14416; potentiation, % (concentration not given with the values); in the data active = potentiation above about 50%
Target sequence (P14416 whole entry, looked up): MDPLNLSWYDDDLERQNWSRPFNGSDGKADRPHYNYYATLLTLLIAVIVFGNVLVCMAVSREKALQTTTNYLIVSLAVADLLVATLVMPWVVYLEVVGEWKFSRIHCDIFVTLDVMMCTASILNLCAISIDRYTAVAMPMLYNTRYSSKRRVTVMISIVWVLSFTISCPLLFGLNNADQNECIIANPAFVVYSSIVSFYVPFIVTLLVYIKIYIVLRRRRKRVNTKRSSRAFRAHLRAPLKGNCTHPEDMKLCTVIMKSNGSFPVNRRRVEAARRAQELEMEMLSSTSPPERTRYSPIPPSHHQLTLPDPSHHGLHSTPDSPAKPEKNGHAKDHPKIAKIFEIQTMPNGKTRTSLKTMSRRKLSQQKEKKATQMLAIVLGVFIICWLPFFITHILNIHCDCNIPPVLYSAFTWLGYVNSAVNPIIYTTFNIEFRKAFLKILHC
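PathHunter D2 cells, attached overnight at 37 deg C, received compound in DMSO plus dopamine at EC20 (50 nM final) for 90 min at 37 deg C. Beta-arrestin recruitment was read as luminescence after 1 h with detection reagent at ambient temperature.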
D2 antag – antagonists of human D2 dopamine receptor. P14416. HEK293 TREx D2 cells, calcium flux, dopamine EC80. inhibition, % at 10 µM. 340,000 compounds, 2% hits; in the data active = inhibition above about 30%; inactive = below that, where a call was filed; also: 0% is about no effect
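Dopamine at EC80 is the agonist stimulus; test compounds precede it by 180 s. Calcium flux read kinetically in a force-coupled, inducible HEK293 T-REx D2 cell line.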
D2 PAM-2 – positively modulates the human D2 dopamine receptor allosterically; P14416; HEK293 T-REx D2, calcium flux, EC20 dopamine potentiation; potentiation, % at 10 µM; 340,000 compounds, 0.34% hits; AID 485347;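 active = potentiation over 3 SD above the plate norm, cut at about 30% in these data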; also: 0% is about no effect
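Tetracycline-induced Hek293 Trex D2 cells, force-coupled to calcium, loaded with no-wash calcium dye. Compound added with 180 s kinetic read for agonism, then EC20 dopamine and a further 180 s read for potentiation.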
D2 ag-1 – human D2 receptor agonism in beta-arrestin assay | AID 624465 | activation, % (concentration not given with the values) | P14416 | 360,000 compounds, 0.084% hits | DiscoveRx PathHunter D2 beta-arrestin, luminescence, 90 min; 100% = 57 uM dopamine signal; in the data active = activation above about 40%
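DiscoveRx PathHunter D2 beta-arrestin cells (2,100/well) attached overnight, then compound-stimulated 90 min at 37 C in HBSS/10 mM HEPES/0.1% Tween-20 buffer; beta-galactosidase complementation read by luminescence after 1 h at ambient temperature. Dopamine 57 uM final (EC100) as control.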
D2 ag-2 – D2 dopamine receptor (human) agonism | HEK293 T-REx D2 cells, calcium flux agonist mode | activation, % at 2 µM | 340,000 compounds, 0.53% hits | AID 485358;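 active = activation over 3 SD above normal in the single-dose calcium agonist read, cut at about 30% in these data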; also: 0% is about no effect
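HEK293 Trex D2 cells, tetracycline-induced, o/n 30 C 5% CO2; no-wash Ca dye, RT 30–90 min; 10-cycle baseline, 23 nl cpd added, kinetic Ca read 180 s; agonist hits = positive Ca response.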
Starred values were filed as active, the others as inactive; . = no result given; ! = not confirmed by another sample. The list is not random: actives were taken first. Their share in the collection is about 2.4%.

SMILES | D2 PAM-1 | D2 antag | D2 PAM-2 | D2 ag-1 | D2 ag-2
COc1ccc(-n2nc(C(=O)N3CCN(c4ccc(F)cc4)CC3)c3ccccc3c2=O)c(OC)c1 | -4.6 | 34.4* | -14.7 | -1.4 | 8.9
O=C(c1ccc2c(c1)N(Cc1ccc(F)cc1)C(=O)c1ccccc1S2(=O)=O)N1CCCCCC1 | . | . | 3.2 | . | 1.2
CC1CCN(CCCCOc2cccc(C(C)C)c2)CC1 | -11.9 | 58.2* | -29.3 | -0.4 | -0.3
COc1ccc(-c2noc(CSc3nc(N)cc(=O)[nH]3)n2)cc1OC | . | . | -9.5 | . | 0.3
CCN(C(=O)c1nn(-c2ccc(OC)c(Cl)c2)c(=O)c2c1c1ccccc1n2C)c1cc(OC)ccc1OC | . | . | -2.5 | . | 0.2
CCCC[n+]1ccn(-c2nc3ccccc3nc2[N-]S(=O)(=O)c2ccc(C)cc2)c1 | -10.4 | 15.5 | -5.2 | 1.6 | -0.8
Cc1ccc(C2(C(F)(F)F)NC(=O)N3C(=C2C#N)Nc2ccccc23)cc1 (stereo unspecified) | -2.0 | -11.3 | -4.1 | -2.8 | 0.3
CCc1cc2c(cc3c(=O)n(CC(=O)NCCCN4CCCCCC4)nc(CC)n32)s1 | -0.9 | 32.6* | -20.6 | -6.4 | -0.6
Brc1ccc(Nc2c3c(nc4nncn24)CCC3)cc1 | . | . | 0.0 | . | -0.6
COc1cc(C(=O)OC(C)C(=O)N2CCCC2)cc2c1OCCO2 (stereo unspecified) | -3.5 | 67.1* | 2.2 | -2.5 | -0.5
Cc1ccc(Cl)cc1NC(=O)CN1C(=O)NC(C)(C2CC2)C1=O (stereo unspecified) | -1.6 | . | . | 0.8 | .
C/C(=N\NC(=O)COc1ccccc1)c1ccc(O)cc1 | -17.1 | -18.3 | -8.1 | -2.9 | -1.7
Cc1ccc(C(=O)NNC(=S)NC(=O)c2ccccc2)cc1 | -26.6 | . | . | -5.3 | .
CCc1ccc2[nH]c(=O)c(CN(Cc3ccc(F)cc3)C(c3nnnn3CCN3CCOCC3)C(C)C)cc2c1 (stereo unspecified) | -18.6 | -17.6 | 31.3* | -3.9 | -5.5
Cc1cccc(C)c1NC(=O)CCCSc1nc2ccccc2s1 | -20.8 | -3.5 | 7.6 | -3.4 | -0.6
COc1ccc(-n2ncc3c2CC(C)(C)CC3NC(=O)c2oc(C)cc2C)cc1 (stereo unspecified) | 1.4 | -11.0 | 36.5* | -5.6 | -0.4
COc1ccc(Cn2nnnc2C(C(C)C)N2CCN(c3ccccc3OC)CC2)cc1 (stereo unspecified) | -3.8 | 53.0* | -9.2 | -1.2 | 0.2
COc1ccc(S(=O)(=O)NCC2CCC(C(=O)NCCCN3CCCC3=O)CC2)cc1 (stereo unspecified) | -7.0 | 31.9* | 14.8 | -3.8 | 0.0
CC[C@H](C)C(=O)O[C@H]1CCC=C2C=C[C@H](C)[C@H](CC[C@@H]3C[C@@H](O)CC(=O)O3)[C@H]21 | -9.6 | 38.1*! | -5.6 | 1.9 | 2.4
COc1ccc(OC)c(/C=N/NC(=O)CCCC(=O)Nc2cccc(Br)c2)c1 | -11.7 | 68.5* | -4.4 | -2.0 | 1.4
COc1cccc(C(NC(C)=O)c2nc(-c3ccccc3C)cs2)c1 (stereo unspecified) | -3.0 | . | . | 77.5* | .
COc1ccc(CC(=O)Nc2ccc3nc(SC)sc3c2)cc1OC | 0.8 | 20.8 | -21.7 | 3.8 | 33.3*
CCSc1nnc(-c2sc3nnc(-c4ccccc4)c(-c4ccccc4)c3c2N)o1 | -14.1 | -26.8 | -2.0 | -3.9 | 39.3*
COc1cc(NC(=O)CSc2nc(-c3ccco3)cc(C(F)(F)F)n2)cc(OC)c1OC | . | . | 13.2 | . | -1.0
CCC(NS(=O)(=O)c1ccc(C)cc1)C(=O)N1CCC2(O)CCCCC2C1 (stereo unspecified) | -1.2 | 9.2 | 38.6* | 0.1 | 0.0
SMILES | D2 PAM-1 | D2 antag | D2 PAM-2 | D2 ag-1 | D2 ag-2
CC1(C)CC(=O)C(=Cc2cn(CCC#N)nc2-c2ccc(Cl)cc2)C(=O)C1 | -0.8 | 6.9 | 5.4 | 0.3 | 2.7
COc1ccc(-n2ccnc(NCc3cccs3)c2=O)cc1 | . | . | 3.2 | . | 0.0
Cc1ccc(-n2cccn2)c(CN2CCCC(C(=O)c3sccc3C)C2)c1 (stereo unspecified) | -12.8 | 72.6* | -14.3 | -3.8 | 1.4
CCc1cccc(CC)c1N(COC)C(=O)Cn1c(C)nc2ccccc21 | . | . | 1.8 | . | -1.1
Cc1cc(NC(=O)CCC(=O)N(Cc2ccco2)C2(C(=O)NC3CCCC3)CCC(C)CC2)no1 (stereo unspecified) | -12.1 | -0.2 | 4.3 | -0.8 | -0.3
CCCCOC(=O)c1ccc(OC(=O)c2cccnc2)cc1 | 3.9 | 30.5* | 2.0 | -2.4 | -0.4
COc1c(F)c(F)c(C(=O)O)c(Nc2ccc(C)cc2)c1F | -14.4 | -0.9 | 2.2 | -0.9 | 0.8
Cc1nc(C)n(CC(C)C(=O)N2CCN(S(=O)(=O)c3ccccc3)CC2)n1 (stereo unspecified) | -0.9 | 31.7* | -14.5 | -2.4 | -0.6

Screening data (PubChem BioAssay)
